The source of these data is PubChem BioAssay (NCI).

The structures appear in SMILES notation. Compounds without any hit were thinned out: in the full panel of roughly 83,000, 20% have a hit.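 Negative percent growth values reflect cell death: -40 means 40% of the cells present at the start died, and -100 means all died.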 A number with no mark means an inactive call. The source made the active and inactive calls. The calls were made as follows: active = growth percent below 10; inactive = the rest.

Some test systems named below: HCT-15 colon; HT29 colon; SNB-75 CNS; SNB-19 CNS; U251 CNS; PC-3 prostate; SK-MEL-5 melanoma; UACC-62 melanoma; LOX IMVI melanoma; SK-MEL-28 melanoma; SK-MEL-2 melanoma; EKVX NSCLC; SN12C renal; UO-31 renal; TK-10 renal; ACHN renal; CAKI-1 renal; A498 renal; CCRF-CEM leukemia; MOLT-4 leukemia.
Experiment in all cases: NCI-60 one-dose screen, 48 h (100 = growth as untreated, 0 = no growth, -100 = all killed)
Settings in all cases: 10 µM unless noted

With `CC(C)c1ccc(C(=O)Nc2sc3c(c2C(N)=O)CCC(=O)C3)cc1`, the growth was -15.7% (active) in the assay with HCT-15 colon; 5.66% (active) in the assay with HT29 colon; -88.2% (active) in the assay on SNB-75 CNS; 13% in the assay on SNB-19 CNS; -3.68% (active) in the assay with U251 CNS; -44.7% (active) in the assay with PC-3 prostate. Besides, the growth with SK-MEL-5 melanoma is -62.8% (active); in the assay on UACC-62 melanoma it was -35.7% (active); with LOX IMVI melanoma, 4.43% (active); in the assay with SK-MEL-28 melanoma, 7.57% (active); with SK-MEL-2 melanoma, -21.5% (active); with EKVX NSCLC, 16.1%. The growth in the assay on SN12C renal was 2.75% (active); in the assay on UO-31 renal, -97.1% (active); in the assay on TK-10 renal it was -10.6% (active); with ACHN renal, -96.8% (active); in the assay with CAKI-1 renal it was -43.9% (active); with A498 renal it was 62.5%. Also, the growth in the assay with CCRF-CEM leukemia is 2.5% (active); in the assay with MOLT-4 leukemia it was -8.16% (active).
As to `COC(=O)/C=C1/SC(=Nc2ccc(C(F)(F)F)cc2)N(CCc2c[nH]c3ccc(O)cc23)C1=O`, the growth was 3.12% (active) in the assay on HCT-15 colon; -49.9% (active) with HT29 colon; -3.46% (active) with SNB-75 CNS; -2.49% (active) in the assay on SNB-19 CNS; -37.7% (active) with U251 CNS; -33.8% (active) in the assay with PC-3 prostate. For the same compound, the growth in the assay with SK-MEL-5 melanoma was -61.9% (active); in the assay with UACC-62 melanoma, -53.6% (active); with LOX IMVI melanoma it was -60% (active); in the assay with SK-MEL-28 melanoma, -29.5% (active); in the assay on SK-MEL-2 melanoma it was -33.5% (active); in the assay with EKVX NSCLC, 41.1%. Besides, the growth with SN12C renal was -69% (active); in the assay with UO-31 renal it was -18.5% (active); in the assay with TK-10 renal it was 11.7%; in the assay with ACHN renal, -46.1% (active); in the assay on CAKI-1 renal, 31.4%; with A498 renal, -1.57% (active). The results for the growth with CCRF-CEM leukemia and in the assay with MOLT-4 leukemia were -9.32% (active) and -36.2% (active), respectively.
With `Nc1nc2ccc(-c3nc4ccc5[nH]ncc5c4c4c3CCCC4)cc2s1`, the growth was 107% in the assay on HCT-15 colon; 99.2% with HT29 colon; 100% with SNB-75 CNS; 97.7% in the assay on SNB-19 CNS; 102% in the assay with U251 CNS; 100% in the assay on PC-3 prostate. Also, the growth was 111% in the assay on SK-MEL-5 melanoma; 102% in the assay with UACC-62 melanoma; 105% in the assay on LOX IMVI melanoma; 120% in the assay on SK-MEL-28 melanoma; 96.5% with SK-MEL-2 melanoma; 117% with EKVX NSCLC. In addition, the growth is 98.8% in the assay with SN12C renal; 85.7% with UO-31 renal; 96.3% in the assay with TK-10 renal; 111% in the assay on ACHN renal; 99.7% in the assay on CAKI-1 renal; 109% with A498 renal. The results for the growth with CCRF-CEM leukemia and in the assay on MOLT-4 leukemia were 107% and 104%, respectively.
Take `Clc1ccc2c(c1)C(c1c[nH]c3ccccc13)(c1c[nH]c3ccccc13)CCO2`: the growth is 87.1% in the assay with HCT-15 colon; -46.2% (active) in the assay with HT29 colon; 68.4% with SNB-75 CNS; 97.4% with SNB-19 CNS; 46.8% in the assay with U251 CNS; 35.3% in the assay on PC-3 prostate. Further, the growth is 83.8% with SK-MEL-5 melanoma; 57% in the assay with UACC-62 melanoma; 79.4% with LOX IMVI melanoma; 95.3% in the assay with SK-MEL-28 melanoma; -52% (active) in the assay on SK-MEL-2 melanoma; 81.9% with EKVX NSCLC. In addition, the growth with SN12C renal was 85.3%; in the assay on UO-31 renal, 54.2%; in the assay with TK-10 renal it was -43.1% (active); in the assay on ACHN renal, 76.8%; in the assay with CAKI-1 renal, 78.2%; in the assay with A498 renal, 101%. The values for the growth with CCRF-CEM leukemia and in the assay on MOLT-4 leukemia were 45.1% and 32.4%, respectively.
For `Nc1nc2ccccc2c2c(=O)c3cccc(Cl)c3sc12`, the growth with HCT-15 colon is 59%; in the assay on HT29 colon, 92.7%; with SNB-75 CNS, 89.2%; in the assay with SNB-19 CNS, 92.6%; in the assay with U251 CNS it was 77.3%; in the assay on PC-3 prostate, 78.5%. Moreover, the growth was 96.3% in the assay with SK-MEL-5 melanoma; 85.7% with UACC-62 melanoma; 90.2% in the assay with LOX IMVI melanoma; 108% in the assay on SK-MEL-28 melanoma; 108% with SK-MEL-2 melanoma; 83.8% in the assay on EKVX NSCLC. In addition, the growth in the assay with SN12C renal was 82.4%; with UO-31 renal, 75.4%; with TK-10 renal, 83.6%; with ACHN renal, 86.8%; in the assay on CAKI-1 renal, 79%; with A498 renal it was 122%. The values for the growth in the assay with CCRF-CEM leukemia and in the assay on MOLT-4 leukemia were 96.3% and 104%, respectively.
On to `C=CCn1c(SCC(=O)Nc2ccc(C(=O)/C=C/c3ccc(Cl)cc3)cc2)nnc1-c1ccc(Br)cc1`, for which the growth in the assay on HCT-15 colon was 81.2%; in the assay on HT29 colon it was 67.5%; in the assay with SNB-75 CNS, 75.6%; with SNB-19 CNS it was 77.8%; with U251 CNS it was 79.5%; in the assay with PC-3 prostate it was 68%. Moreover, the growth in the assay on SK-MEL-5 melanoma was 82.7%; in the assay with UACC-62 melanoma, 71%; in the assay on LOX IMVI melanoma, 77.7%; with SK-MEL-28 melanoma, 105%; in the assay with SK-MEL-2 melanoma, 76.4%; in the assay with EKVX NSCLC, 101%. In addition, the growth was 80.3% with SN12C renal; 67.9% in the assay on UO-31 renal; 83.3% in the assay on TK-10 renal; 78.3% in the assay with ACHN renal; 74.5% in the assay on CAKI-1 renal; 74.6% with A498 renal. In addition, the growth in the assay with CCRF-CEM leukemia was 79.7%; with MOLT-4 leukemia, 63.1%.
Turning to `COc1ccc(/C=N/C2=C(C#N)C(c3ccccc3)c3ccc4ccccc4c3O2)cc1` (stereo not given), the growth in the assay on HCT-15 colon is 15.8%; with HT29 colon, 6.29% (active); in the assay on SNB-75 CNS, 15.5%; with SNB-19 CNS, 24.6%; in the assay with U251 CNS, 18.5%; in the assay on PC-3 prostate it was 8.18% (active). The growth is 16.3% in the assay on SK-MEL-5 melanoma; 15.8% in the assay on UACC-62 melanoma; 29.5% in the assay on LOX IMVI melanoma; 41.4% with SK-MEL-28 melanoma; 49.4% with SK-MEL-2 melanoma; 42.9% in the assay with EKVX NSCLC. In addition, the growth is 38% in the assay on SN12C renal; 29.6% in the assay with UO-31 renal; 59.7% in the assay with TK-10 renal; 35.4% in the assay on ACHN renal; 28% in the assay with CAKI-1 renal; 19.3% in the assay on A498 renal. The growth in the assay on CCRF-CEM leukemia was 9.58% (active); in the assay with MOLT-4 leukemia it was 19.2%.
